This is a sample that favours compounds with a hit; in the whole collection about 12% have one here.
Shiga inhibitor = inhibitors of Shiga toxin in Vero cells; Vero cells, Shiga toxin protein synthesis inhibition reporter; inhibition, % at 38.7 µM; hit rate 9.2% among 290,000; in the data active = inhibition mostly above about 28%, no sharp cut-off; inactive = mostly below about 43%; note: 0% is about no effect
CHX counter = affects cycloheximide protein synthesis inhibition readout, counter-screen; cell reporter, cycloheximide protein synthesis inhibition counterscreen; max response, %; hit rate 12% among 300,000; AID 2314; in the data active = max response mostly above about 13%, no sharp cut-off; inactive = mostly below about 14%; note: read at 38.3 µM for the half of the compounds with a filed dose; 0% is about no effect
NS1 function inh = influenza NS1 inhibition | Potency, µM (series often up to 46.1 µM), without a hit: top-dose activity, positive = more growth | hit rate 0.4% among 270,000; note: potency is the fitted concentration of half-maximal effect; actives are rising curves; nearly all actives have a fitted effect of over 50% in size
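S. cerevisiae expressing influenza A NS1, grown in glucose, washed, then diluted 1:100 into pH 6.0 -URA galactose medium with 23 nl compound. Growth recovery read as OD600; NS1-free strain serves as control.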
SARS PLpro yeast = blocks SARS-CoV papain-like protease in a yeast assay | S. cerevisiae expressing SARS-CoV PLpro, growth rescue | Potency, µM (doses to about 32.9 µM), for inactives: at the highest dose activity, positive = growth rescue, actives largely listed as activators | hit rate 0.19% among 330,000; note: potency is the fitted concentration of half-maximal effect; 0% is about no effect; nearly all actives have a fitted effect of over 55% in size
An asterisk follows results filed as active; u = inconclusive; x = no result shown. Unless noted, calls come from the whole dose curve.

SMILES | Shiga inhibitor | CHX counter | NS1 function inh | SARS PLpro yeast
O=C1Nc2ccccc2N=C(c2ccccc2)C1Br (stereo not given) | 46* | 14 | 0% | -2%
Brc1ccccc1/C=N/Nc1ccccn1 | 51* | 24* | x | -6%
CCOC(=O)NC(N(O)c1cccc(Cl)c1)C(Cl)(Cl)Cl (stereo not given) | 21 | 20* | -1% | -1%
COc1ccc2oc(C(=O)OCC(=O)NCc3ccc(OC)c(OC)c3)c(C)c2c1 | x | x | x | 2%
CCCNC(=O)C1CCC(CNS(=O)(=O)c2ccc3c(c2)N(C(C)=O)CCO3)CC1 (stereo not given) | -4 | 20 | 2% | 2%
COCc1c(C(=O)N/N=C(/C)c2ccc(OCc3ccccc3)cc2)nnn1-c1nonc1N | 97* | 23* | -14% | -8%
O=C(c1c[nH]c2ccccc12)C(F)(F)F | 28 | -1 | -1% | -3%
CC(C)c1ccc(C(=O)CSc2n[nH]c(-c3ccncc3)n2)cc1 | 15 | 8 | -221% | -32%
Cc1onc(-c2c(Cl)cccc2Cl)c1NC(=O)NNc1ccccn1 | 9 | 29* | 0% | 1%
COc1ccc(Oc2c(Cl)cnn(-c3ccc(C)cc3)c2=O)cc1 | 2 | 14* | -8% | -17%
C=C1[C@@H]2CC[C@H](C2)C1(C)C | 3 | -1 | x | x
O=C1C(c2ccccc2)SC(=Nc2ccccc2)N1S(=O)(=O)c1ccccc1 (stereo not given) | 45 | 30* | 27% | -8%
CCN(CC)C(=O)Cn1cc(/C=C2\C(=O)NC(=O)N(c3ccccc3F)C2=O)c2ccccc21 | 33 | 8.5* | -3% | 2%
COc1ccc(CSc2nc(C)cc(C)c2C#N)cc1 | -10 | -9 | -1% | 1%
COc1ccc(C2N=C(c3ccccc3)NO2)cc1OC (stereo not given) | 87* | 22* | -8% | -16%
O=C(CCSc1ccccc1)Nc1ccccc1Br | 74* | 40* | x | -1%
CCn1cc(C(=O)Nc2ccc3c(c2)OCCO3)c2cc(OC)c(OC)cc2c1=O | 29 | 12* | 3% | 2%
O=c1[nH]cnc2ccsc12 | -5 | -1 | x | -2%
Cc1ccccc1N1CCN(C(=O)CCN2C(=O)c3ccccc3C2=O)CC1 | 49* | 23* | 0% | 2%
Oc1oc(-c2ccc(Br)cc2)nc1C=Nc1ccc(Br)cn1 | 15 | -3 | x | 1%
CCCCCn1c(=O)[nH]c2cc(C(=O)N3CCN(C(=O)OCC)CC3)ccc2c1=O | 21 | -3 | 14% | 18%
O=C(CCOc1ccccc1)NNC(=O)c1ccccc1 | x | x | x | -1%
N#CC1=C(N)NC(SCC(=O)c2ccccc2)=C(C#N)C12CCCC2 | 67* | 40* | 3% | -1%
O=C(Nc1ccc2oc(-c3ccccc3)nc2c1)c1cccnc1 | 54* | 39* | -5% | -12%
CCOC(=O)c1ccc(-c2cc(C)no2)[nH]1 | 42* | 10 | -5% | -7%
SMILES | Shiga inhibitor | CHX counter | NS1 function inh | SARS PLpro yeast
O=[N+]([O-])c1ccc(-c2c[nH]c(=S)[nH]2)cc1 | 18 | 15 | u | -1%
COc1ccc(NS(=O)(=O)c2ccc(C)c(C(=O)NCCCN3CCCC3=O)c2)cc1 | x | x | x | 1%
Brc1ccc(-c2csc(N/N=C/c3ccco3)n2)cc1 | 71* | 40* | x | -9%
CC(C)NC(=O)c1cccc(NC(=O)CC2SC(N3CCCCC3)=NC2=O)c1 (stereo not given) | x | x | x | 0%
Cc1occc1C(=O)Nc1ccc2c(c1)OCCO2 | 100* | 107* | -43% | -17%
O=C1CC(NNc2nc3ccccc3s2)C(=O)N1c1ccc(F)cc1 (stereo not given) | 2 | 1 | 5% | -1%
NC(=O)CC1NC(=O)c2cc([N+](=O)[O-])cc(I)c2OCCC(C(N)=O)NC(=O)[C@@H]2CCCN2C1=O (stereo not given in full) | -17 | -2 | 24% | 6%
O=C(Nc1cccc(Cl)c1)c1ccncc1 | 9 | 0 | -30% | -4%
Cc1ccc2oc(-c3ccc(NC(=O)c4ccncc4)cc3O)nc2c1 | 44* | 29* | -6% | 0%
Cc1ccc(NC(=O)CNC(=O)OCc2ccccc2)cc1C | 10 | 8 | -8% | 0%
CC(OC(=O)c1cc(=O)[nH]c2ccccc12)C(=O)NCc1ccccc1 (stereo not given) | x | x | x | -2%
CC(C)CNC(=O)CC(c1ccccc1)c1ccccc1 | -3 | -2 | 5% | -1%
CC(=O)Nc1ccc(-c2cc(-c3ccccc3)nc(-c3ccccc3)n2)cc1 | -4 | 5 | 6% | 10%
COc1ccc(-c2nc(=S)[nH][nH]2)cc1OC | 16 | -2 | x | 4%
COc1ccc(-c2cc3cc(-c4cc(OC)c(OC)c(OC)c4)ccc3o2)cc1 | x | x | x | -2%
Cc1ccc(-c2nnn(CC(=O)N3C(C)CCCC3C)n2)cc1 (stereo not given) | 21 | 1 | 5% | 17%
Cc1ccc2oc(C(=O)N3CCC(N4CCSCC4)CC3)c(C)c2c1 | 1 | 3 | 3% | 0%
Cc1ccc(C(=O)Nc2cccnc2Cl)cc1Cl | x | 35* | -16% | -8%
CCc1ccc(C(=O)COC(=O)c2ccc(Cl)nc2)cc1 | 65* | 42* | x | -1%
C/C(=N\Nc1ccc(Cl)c(C(=O)O)c1)c1ccc(Br)s1 | 153* | 59* | -43% | 0%
CC1(O)CC(c2ccc(Cl)cc2)=NN1C(=O)c1ccc(Cl)cc1 (stereo not given) | x | 2 | -53% | -6%
COc1ccc(C(=O)Nc2sc(C)c(C)c2CN2CC(C)OC(C)C2)cc1 (stereo not given) | 68* | 31* | 0% | 6%
CC(=O)c1ccc(NC(=S)NC2CCCC(C)C2C)cc1 (stereo not given) | 48* | 17* | x | -1%
S=c1nc(-c2ccc(Br)cc2)oc2c1CCCC2 | 5 | 33 | 0% | -1%
COc1ccc(-c2noc(CN(C)C3CCOCC3)n2)cc1 | 30 | 13 | 3% | 0%
SMILES | Shiga inhibitor | CHX counter | NS1 function inh | SARS PLpro yeast
CC(=O)Cc1nnn(-c2cc(C)on2)n1 | 14 | 6 | -2% | 0%
CCc1nonc1NC(=O)c1oc2cc(Br)ccc2c1C | 19 | 15* | -9% | 3%
CN(C)CCN(C(=O)c1ccc2c(c1)OCCO2)c1nc2ccc(Cl)cc2s1 | 36 | 27* | x | 0%
COCC1CCCCN1C(=O)c1ccc2oc(CCCc3ccccc3)nc2c1 (stereo not given) | 61* | 37* | -17% | -9%
CSc1ccc(/C=C/C(=O)N2CCCN(C)CC2)cc1 | 52* | 23* | x | 0%
COc1ccc(NC(=O)c2cc3ccccc3o/c2=N\NS(=O)(=O)c2ccc(C)cc2)cc1 | 100* | 48* | -5% | -2%
COc1ccc(CCNc2nc(C)c(C(C)=O)s2)cc1OC | -2 | 7 | 12% | -15%
c1ccc(CC2CCN(c3nc4ccccc4n4nnnc34)CC2)cc1 | 17 | 8.5* | u | 0%
c1ccc(-c2n[nH]c3ccccc23)cc1 | -39 | 15 | -92% | -27%
Clc1ccccc1Nc1nnc(-c2ccncc2)s1 | 28* | 41* | -20% | -84%
CN(c1ccccc1)c1nc(N)c([N+](=O)[O-])c(N2CCOCC2)n1 | 12 | 10 | -6% | 0%
CCOC(=O)C(Cc1ccccc1)NC(=O)CCCC(=O)c1ccccc1 (stereo not given) | -10 | -1 | -52% | -5%

Source: PubChem
